Hits are enriched below; roughly 0.91% of the tested compounds scored in any of these assays.
LNCaP diff act = promotes differentiation of LNCaP prostate cells; flow cytometry side scatter, 4 d; side scatter shift, % at 10 µM; 0.56% of 24,000 active; AID 795;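 active = side scatter shift above 30%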;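 note: androgen-responsive LNCaP prostate cancer cells in charcoal-stripped serum medium; percent of cells past a gate set so DMSO wells show 10% shift; higher shift means more granular cells and more differentiation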
QS inhibitor = S. aureus quorum sensing inhibition | inhibition, % at 2 µM | 0.3% of 24,000 active | S. aureus RN6390 RNAIII-GFP reporter, AIP-induced, flow cytometry 3 h;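 active = share of bacteria positive for the green fluorescent reporter and its mean brightness both inhibited by 50% or more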;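 note: 0% = AIP-stimulated control and 100% = unstimulated bacteria without AIP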
* = called active by the depositor.

SMILES	LNCaP diff act	QS inhibitor
N#Cc1ccccc1Cn1cc(C(=O)C2CC2)c2ccccc21	10.0	7.8
CCCNS(=O)(=O)c1ccc(OCC(=O)N2CCN(Cc3ccccc3)CC2)cc1	13.0	-0.2
O=C(COc1ccc2ccccc2c1)N1CCN(C2CCN(Cc3ccccc3)CC2)CC1	46.0*	0.4
